These results are taken from PubChem BioAssay.

Calls of active or inactive are those of the source. Unless noted, the rule behind the calls is not given here.

Experiment [1] in a line: liver-stage malaria parasite load reduction – cell-based, known kinase inhibitor set, luminescence, hepatoma host viability (AID 624392).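 Note: infected cells incubated roughly two days before readout.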 Conditions: Plasmodium liver stage in hepatoma cells, luciferase luminescence, concentration not given here; liver cell % of control: measured here: host liver cell viability; parasite % of control: stronger effect = lower value.
Experiment [2] in a line: altered dexamethasone sensitivity, NF-kB reporter, cell-based, luciferase, IL-1B stimulus (AID 624486).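 For percent of negative control (+Dex): 100% = mean signal of vehicle control wells on the plate.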 The following applies: IL-1B + dexamethasone, luminescence; percent of negative control (+Dex): actives lie on both sides, concentration not given here; z-score: measured here: IL-1B alone, no Dex.
A short description of experiment [3]: C. elegans survival during P. aeruginosa infection – whole organism (AID 651566).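 Note: tested at 14 µM; sign flipped so higher z means a lower ratio.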 Conditions: C. elegans killed by P. aeruginosa, survival ratio.
A short description of experiment [4]: pro-inflammatory signaling induction in mouse macrophages – cell-based, murine, luminescence (AID 652131). The following applies: murine macrophage pro-inflammatory reporter, stronger effect = higher value.
Experiment [5] concerns the target Cellular tumor antigen p53 (Homo sapiens) (UniProt P04637). Description: GFP-p53 level modulators in HPV16+ cells – imaging, known kinase inhibitor set, EGFP/DsRed ratio (AID 1053116).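 Note: cells exposed to compounds for 24 h at 37 °C before reading.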 Conditions: GFP-p53 stability, stronger effect = higher value; EGFP object count: measured here: GFP-p53 positive objects count.
Experiment [6] in a line: inducers of IRF3 signaling, differentiated THP-1 – cell-based, PMA-stimulated THP-1, luminescence (AID 1053176). Conditions: PMA-differentiated THP-1, IRF3 reporter luminescence; stronger effect = higher value.
The nature of experiment [7]: MELAS cybrid and Rieske KO viability enhancers – cell-based, MELAS cybrids, Rieske KO mouse fibroblasts, CellTiter-Glo, primary screen (AID 1508586;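 active = mean z-score across replicates of 1.96 or higher in either the MELAS or the Rieske mutant cell line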;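 note: z relative to plate mean and SD of compound and empty wells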). Conditions: low glucose. A general note: ATP-based viability assays read luminescence as a measure of living cells.
[8] abbreviates: MELAS cybrid survival, CellTiter-Glo 48 h, stronger effect = higher value.
[9] abbreviates: Rieske KO mouse fibroblast survival, CellTiter-Glo 72 h.

Chain of Cellular tumor antigen p53 (Homo sapiens) (P04637 whole entry, looked up): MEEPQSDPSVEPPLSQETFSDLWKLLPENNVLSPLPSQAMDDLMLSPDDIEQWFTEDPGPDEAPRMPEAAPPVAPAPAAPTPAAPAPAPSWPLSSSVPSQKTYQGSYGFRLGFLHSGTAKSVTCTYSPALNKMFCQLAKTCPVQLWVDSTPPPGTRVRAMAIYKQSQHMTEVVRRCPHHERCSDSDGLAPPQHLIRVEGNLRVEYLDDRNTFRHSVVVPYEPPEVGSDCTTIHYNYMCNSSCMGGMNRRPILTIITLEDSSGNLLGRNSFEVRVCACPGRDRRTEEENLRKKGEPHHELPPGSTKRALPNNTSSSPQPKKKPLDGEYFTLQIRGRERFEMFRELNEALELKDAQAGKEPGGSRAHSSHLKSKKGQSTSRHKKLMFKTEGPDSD

In experiment [1], `Fc1cccc(COc2ccc(Nc3ncnc4sc(-c5cccs5)cc34)cc2Cl)c1` yielded a liver cell % of control of 71.8%. Besides, in experiment [1], the parasite % of control was 60.1% (inactive). Moreover, the percent of negative control (+Dex) in experiment [2] is 92% (inactive). Further, the z-score in experiment [2] was 0.005; in experiment [3], 0.99 (inactive); in experiment [4] it was -0.373 (inactive); in experiment [7] (setting [8]), -0.00271 (inactive); in experiment [7] (setting [9]) it was -0.496. Also, the EGFP object count in experiment [5] was 5. In addition, the EGFP/DsRed ratio in experiment [5] is 0.0533 (inactive). For the same compound, in experiment [6], the fraction signal is -0.0045 (inactive).

Regarding `CCn1c(-c2nonc2N)nc2c(C#CC(C)(C)O)nc(OC[C@@H](N)c3ccccc3)cc21`, the liver cell % of control in experiment [1] came to 87.1%. The parasite % of control in experiment [1] was 48.7% (inactive). For the same compound, the percent of negative control (+Dex) in experiment [2] was 108% (inactive). Moreover, the z-score in experiment [2] was 3.72; in experiment [3], 0.96 (inactive); in experiment [4] it was -1.1 (inactive); in experiment [7] (setting [8]), -0.774 (inactive); in experiment [7] (setting [9]), 0.238. Also, in experiment [5], the EGFP object count was 19.5. Also, the EGFP/DsRed ratio in experiment [5] is 0.658 (inactive). Besides, the fraction signal in experiment [6] is -0.0095 (inactive).

In experiment [1], `CC1=C(C(=O)Nc2cc(Cl)c3[nH]ncc3c2)C(c2ccc(C(F)(F)F)cc2)CC(=O)N1` (centres undefined) had a liver cell % of control of 106%. The parasite % of control in experiment [1] was 193% (inactive). In addition, the percent of negative control (+Dex) in experiment [2] is 73% (inactive). The z-score in experiment [2] was -1.52; in experiment [3] it was -0.22 (inactive); in experiment [4] it was -0.455 (inactive); in experiment [7] (setting [8]), -0.0142 (inactive); in experiment [7] (setting [9]), -0.416. For the same compound, the EGFP object count in experiment [5] was found to be 2. The EGFP/DsRed ratio in experiment [5] is 0.126 (inactive). Also, the fraction signal in experiment [6] is -0.01 (inactive).

`CCS(=O)(=O)c1ccc(OC)c(Nc2ncc(-c3ccccc3Cl)o2)c1` had a liver cell % of control in experiment [1] of 160%. Besides, the parasite % of control in experiment [1] was 36.8% (inactive). Moreover, the percent of negative control (+Dex) in experiment [2] is 74.5% (inactive). Moreover, the z-score in experiment [2] is -0.91; in experiment [3], -0.335 (inactive); in experiment [4] it was -0.503 (inactive); in experiment [7] (setting [8]), 1.39 (inactive); in experiment [7] (setting [9]), -0.145. Further, the EGFP object count in experiment [5] turned out to be 4.5. Further, the EGFP/DsRed ratio in experiment [5] was 0.0626 (inactive). Also, the fraction signal in experiment [6] is 0.0065 (inactive).

In the case of `CS(=O)(=O)CCNCc1nc(-c2ccc3ncnc(Nc4ccc(OCc5cccc(C(F)(F)F)c5)cc4)c3c2)cs1`, in experiment [1], the liver cell % of control was 96.4%. Also, the parasite % of control in experiment [1] was 93.1% (inactive). Also, the percent of negative control (+Dex) in experiment [2] was 91.5% (inactive). The z-score was -0.43 in experiment [2]; -0.1 (inactive) in experiment [3]; 0.202 (inactive) in experiment [4]; 0.123 (inactive) in experiment [7] (setting [8]); -0.291 in experiment [7] (setting [9]). In addition, the EGFP object count in experiment [5] was 4.5. Moreover, the EGFP/DsRed ratio in experiment [5] is 0.116 (inactive). Also, the fraction signal in experiment [6] is -0.002 (inactive).

With `CC(=O)Nc1cccc(C#Cc2cncnc2Nc2ccc(OCc3cccc(F)c3)c(Cl)c2)n1`, the liver cell % of control in experiment [1] is 82.2%. Moreover, the parasite % of control in experiment [1] was 102% (inactive). In experiment [2], the percent of negative control (+Dex) was 68% (inactive). The z-score in experiment [2] is -2.19; in experiment [3], 0.02 (inactive); in experiment [4], 0.499 (inactive); in experiment [7] (setting [8]), 0.392 (inactive); in experiment [7] (setting [9]) it was -0.337. Further, the EGFP object count in experiment [5] came to 6.5. For the same compound, in experiment [5], the EGFP/DsRed ratio was 0.198 (inactive). For the same compound, the fraction signal in experiment [6] was -0.0035 (inactive).

In turn, `CCn1c(-c2nonc2N)nc2c(C#CCN)ncc(OCCCN)c21` showed a liver cell % of control in experiment [1] of 63.5%. Moreover, in experiment [1], the parasite % of control is 112% (inactive). For the same compound, the percent of negative control (+Dex) in experiment [2] was 85% (inactive). For the same compound, the z-score in experiment [2] was -0.55; in experiment [3] it was -0.71 (inactive); in experiment [4], 3.14 (inactive); in experiment [7] (setting [8]), -0.193 (inactive); in experiment [7] (setting [9]), -0.317. Further, in experiment [5], the EGFP object count was determined as 6. Further, the EGFP/DsRed ratio in experiment [5] was 0.152 (inactive). In experiment [6], the fraction signal was -0.008 (inactive).

Turning to `C[C@@H](Oc1cc(-n2cnc3ccc(OCC4CCN(C)CC4)cc32)sc1C(N)=O)c1ccccc1C(F)(F)F`, in experiment [1], the liver cell % of control was 80.7%. Further, the parasite % of control in experiment [1] is 130% (inactive). Also, in experiment [2], the percent of negative control (+Dex) is 98.5% (inactive). Besides, the z-score in experiment [2] is -0.76; in experiment [3], -1.17 (inactive); in experiment [4], -2 (inactive); in experiment [7] (setting [8]), 0.571 (inactive); in experiment [7] (setting [9]) it was 0.279. Besides, the EGFP object count in experiment [5] is 12. Besides, the EGFP/DsRed ratio in experiment [5] was 0.346 (inactive). Further, the fraction signal in experiment [6] is -0.0025 (inactive).

Consider `O=C(Nc1n[nH]c2cc(-c3ccc(F)cc3)ccc12)C1CC1`, for which, in experiment [1], the liver cell % of control amounted to 152%. Besides, the parasite % of control in experiment [1] is 140% (inactive). Further, in experiment [2], the percent of negative control (+Dex) is 115% (inactive). Moreover, the z-score in experiment [2] is 1.05; in experiment [3], 0.27 (inactive); in experiment [4], 0.642 (inactive); in experiment [7] (setting [8]), -1.18 (inactive); in experiment [7] (setting [9]), -0.329. The EGFP object count in experiment [5] is 3. Moreover, the EGFP/DsRed ratio in experiment [5] was 0.145 (inactive). In addition, the fraction signal in experiment [6] is -0.001 (inactive).

For `Fc1cccc(COc2ccc(Nc3ncncc3C#Cc3ccccc3)cc2Cl)c1`, the liver cell % of control in experiment [1] amounted to 87.3%. For the same compound, in experiment [1], the parasite % of control is 98% (inactive). The percent of negative control (+Dex) in experiment [2] was 85.5% (inactive). Moreover, the z-score in experiment [2] was -0.815; in experiment [3], 1.36 (inactive); in experiment [4], -0.904 (inactive); in experiment [7] (setting [8]) it was -0.0898 (inactive); in experiment [7] (setting [9]), -0.226. The EGFP object count in experiment [5] came to 4. Further, in experiment [5], the EGFP/DsRed ratio is 0.0412 (inactive). The fraction signal in experiment [6] is -0.002 (inactive).

`Nc1nc(-c2cccc(Cl)c2)c(-c2ccc3ncccc3n2)s1` displayed a liver cell % of control in experiment [1] of 156%. Also, the parasite % of control in experiment [1] is 115% (inactive). Besides, the percent of negative control (+Dex) in experiment [2] is 103% (inactive). Besides, the z-score in experiment [2] is 0.42; in experiment [3], -1.02 (inactive); in experiment [4], -0.477 (inactive); in experiment [7] (setting [8]), 0.115 (inactive); in experiment [7] (setting [9]) it was -0.0691. Further, the EGFP object count in experiment [5] turned out to be 2.5. Also, the EGFP/DsRed ratio in experiment [5] was 0.0471 (inactive). Moreover, in experiment [6], the fraction signal was -0.0045 (inactive).

As to `NS(=O)(=O)c1cccc(-c2cc3ccncc3cc2OCc2ccccc2)c1`, in experiment [1], the liver cell % of control was determined as 147%. Moreover, in experiment [1], the parasite % of control is 183% (inactive). The percent of negative control (+Dex) in experiment [2] is 95% (inactive). Further, the z-score was 0.36 in experiment [2]; 1.48 (inactive) in experiment [3]; -0.246 (inactive) in experiment [4]; 2.15 (active) in experiment [7] (setting [8]); 0.958 in experiment [7] (setting [9]). For the same compound, the EGFP object count in experiment [5] was 3.5. Besides, in experiment [5], the EGFP/DsRed ratio was 0.215 (inactive). For the same compound, the fraction signal in experiment [6] is -0.012 (inactive).

In experiment [1], `Cn1c(-c2nonc2N)nc2cnccc21` displayed a liver cell % of control of 87.4%. The parasite % of control in experiment [1] is 106% (inactive). Besides, the percent of negative control (+Dex) in experiment [2] is 70.5% (inactive). The z-score in experiment [2] is -2.13; in experiment [3], -0.36 (inactive); in experiment [4], -0.113 (inactive); in experiment [7] (setting [8]) it was -0.058 (inactive); in experiment [7] (setting [9]), -0.308. The EGFP object count in experiment [5] was 4.5. Besides, in experiment [5], the EGFP/DsRed ratio was 0.0787 (inactive). The fraction signal in experiment [6] was -0.0065 (inactive).

As for `CN(c1ccc(NC(=O)Nc2c(Cl)cccc2Cl)cc1)c1ccnc(Nc2cccc(CS(C)(=O)=O)c2)n1`, the liver cell % of control in experiment [1] worked out at 108%. Moreover, the parasite % of control in experiment [1] is 130% (inactive). The percent of negative control (+Dex) in experiment [2] is 134% (inactive). The z-score is 3.88 in experiment [2]; 0.545 (inactive) in experiment [3]; 5.36 (inactive) in experiment [4]; -0.649 (inactive) in experiment [7] (setting [8]); -0.476 in experiment [7] (setting [9]). Also, in experiment [5], the EGFP object count was 4. The EGFP/DsRed ratio in experiment [5] is 0.171 (inactive). Also, the fraction signal in experiment [6] was 0.005 (inactive).
